# Assay outcomes from PubChem BioAssay.
# ELG1 repair inh: ELG1-dependent DNA repair inhibition; Potency, µM (top dose mostly 46.1 µM), for the others: at the highest dose activity change, negative = inhibition, usual class: inhibitors; actives 2.3% (n = 330,000); HEK293T ELG1-luciferase reporter, luminescence, 16 h; DNA damage induced by 5-fluorouridine; also: nearly all actives have a fitted effect of over 55% in size
#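 In this reporter screen, reduction of luminescence relative to DMSO vehicle indicated activity. Compounds and 5-fluorouridine were added together to 2,000 cells per well, incubated for 16 hr at 37 °C, then developed with ONE-Glo.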
# Gal4-VP16 FLuc: inhibits Gal4-VP16 luciferase reporter, ROR gamma counter-screen | Drosophila S2 Gal4-VP16 UAS-luciferase, luminescence, 20 h | Potency, µM (top dose mostly 53.6 µM), inactives show at the top dose activity, negative = inhibition, usual class: inhibitors | actives 3.5% (n = 310,000) | AID 2546;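 also: Gal4-VP16 expression switched on by copper sulfate through the metallothionein promoter; nearly all actives have a fitted effect of over 50% in size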
# TDP1 cell noCPT: qHTS for Inhibitors of human tyrosyl-DNA phosphodiesterase 1 (TDP1): qHTS in cells in absence of CPT. DT40 Tdp1-/- hTDP1 cells, no CPT, ATP luminescence, 48 h. Potency, µM (highest dose often 46.2 µM), for the others: top-dose activity change, negative = growth inhibition, most hits filed as inhibitors. actives 15% (n = 420,000). AID 686978, 2013; also: nearly all actives have a fitted effect of over 55% in size
#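 Growth of hTDP1-complemented DT40 Tdp1-knockout cells is measured by ATP luminescence after at least 48 hr compound exposure at 37 °C, with DMSO substituting for the 20 nM CPT used in the parallel screen.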
# DT40 TDP1 CPT: DT40-hTDP1 cell growth loss with CPT; chicken DT40 Tdp1-/-;hTDP1 cells + 20 nM CPT, ATP luminescence, 48 h; Potency, µM (doses to about 46.2 µM), without a hit: at the top dose activity change, negative = growth inhibition, usual class: inhibitors; actives 12% (n = 420,000); AID 686979; also: nearly all actives have a fitted effect of over 55% in size
#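 Chicken DT40 Tdp1-/- cells stably complemented with human TDP1 were seeded at 400 cells/well in medium containing 20 nM camptothecin, exposed to pin-transferred compounds, and grown at 37 °C for at least 48 hr. Viability was read as ATP luminescence.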
# 12-LOX inh: inhibitors of human 12S-lipoxygenase ALOX12; P18054; actives 1.1% (n = 580,000); Potency, µM (series often up to 108 µM), without a hit: at the highest dose activity change, negative = inhibition, actives largely listed as inhibitors; purified 12hLO, xylenol orange hydroperoxide absorbance
#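 Purified human 12hLO at 150 nM in 25 mM Hepes, 0.01% Triton X-100, pH 7.0, preincubated 15 min at room temperature with compound. Reaction started with 40 uM arachidonic acid, 30 min at room temperature. Hydroperoxide measured by Fe-xylenol orange, 573/405 nm absorbance ratio.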
# RORgamma inh: blocks mouse ROR gamma transcriptional activity | P51450 | Drosophila S2 Gal4-RORgamma UAS-luciferase reporter, 20 h | Potency, µM (titrated, usually from 53.6 µM), for inactives: at the top dose activity change, negative = inhibition, usual class: inhibitors | AID 2551 | actives 5.4% (n = 310,000); also: nearly all actives have a fitted effect of over 60% in size
# Target sequence (P51450 whole entry, looked up, the tested form may be a part): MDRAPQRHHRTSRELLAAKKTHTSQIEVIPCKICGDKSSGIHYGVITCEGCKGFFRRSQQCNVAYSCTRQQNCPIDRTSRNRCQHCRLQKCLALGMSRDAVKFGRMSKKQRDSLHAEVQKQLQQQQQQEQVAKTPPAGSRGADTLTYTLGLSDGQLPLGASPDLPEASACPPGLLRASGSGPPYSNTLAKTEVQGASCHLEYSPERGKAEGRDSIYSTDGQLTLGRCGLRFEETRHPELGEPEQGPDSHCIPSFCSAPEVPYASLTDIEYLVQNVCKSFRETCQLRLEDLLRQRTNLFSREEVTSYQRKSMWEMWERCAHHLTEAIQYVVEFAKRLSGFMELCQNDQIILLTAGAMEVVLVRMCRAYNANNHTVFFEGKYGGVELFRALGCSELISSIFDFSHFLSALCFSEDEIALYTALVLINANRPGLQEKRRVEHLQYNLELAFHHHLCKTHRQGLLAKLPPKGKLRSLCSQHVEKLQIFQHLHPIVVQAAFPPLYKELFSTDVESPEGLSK
#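 Stable Schneider cell line, Gal4 DNA-binding domain fused to ROR gamma, UAS-luciferase. Cmpd 1 hr RT → CuSO4 700 uM final → 20 hr RT → luciferase reagent 10 min → luminescence.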
# Starred values were filed as active, the others as inactive; ? = inconclusive; nt = no result shown; [ ] = remark or other dose. A selection: hits, their analogues and other compounds. The true share with any hit is near 15%. Calls follow the shape of the dose curve; as a rule, active = well fitted curve in the direction sought with a large enough effect; inconclusive = small, poorly fitted or top-dose-only effect, or another doubt; inactive = no such curve, though single readings can be large; an effect the other way counts as inactive or inconclusive. % is scaled to controls: 0 for no effect and ±100 for the full control effect; potency is read from the fitted curve at half-maximal effect.
SMILES,ELG1 repair inh,Gal4-VP16 FLuc,TDP1 cell noCPT,DT40 TDP1 CPT,12-LOX inh,RORgamma inh
O=C(C1CCCN(Cc2ccccc2[N+](=O)[O-])C1)N1CCCCC1 (stereo not drawn),-1.5%,-9.9%,-28.6%,-29.4%,2µM*,12.0%
COc1ccc(C(=O)NC(=S)Nc2ccc(CN3CCOCC3)cc2)cc1,-20.0%,?,?,?,?,11.2µM*
O=c1[nH]cc([N+](=O)[O-])cc1Br,6.7%,-10.7%,?,20.6µM*,?,-19.0%
O=C(Cn1ccc(C(F)(F)F)n1)N=Nc1c(O)[nH]c2ccccc12,5.3%,0.7%,-19.9%,5.7%,-14.0%,3.5%
COc1cc(C(=O)N/N=C/c2ccccn2)cc(OC)c1OC,?,-8.3%,4.61µM*,3.26µM*,5.6%,?
O=C(Nc1c[nH]c(=O)[nH]c1=O)c1ccc([N+](=O)[O-])cc1,5.8%,2.3%,10.8%,-0.7%,0.1%,-1.1%
O=C(CSc1nc(-c2ccccc2)c(-c2ccccc2)o1)Nc1nncs1,3.1%,-12.3%,-19.9%,?,?,?
CCC(CO)Oc1cc(NCc2cccc(OC)c2)c2ncn(C(C)C)c2c1 (stereo not drawn),?,nt,?,20.6µM*,1.2%,nt
COc1ccc(N(C(=O)c2ccncc2)S(=O)(=O)c2ccc(Cl)cc2)cc1,12.5%,1.4%,-22.1%,-7.3%,nt,-3.2%
CCCOC(=O)c1ccc(Oc2cn[nH]c2-c2ccc(OCC)cc2O)cc1,?,?,?,?,46.2%,10µM*
CN(c1ccc(F)cc1)S(=O)(=O)c1ccc(Cl)c(C(=O)NCC2(N3CCOCC3)CCCCC2)c1,nt,nt,7.31µM*,7.31µM*,-3.0%,nt
COC(=O)c1ccccc1Oc1nc(Cl)cc(OC)n1,8.4%,5.6%,25.9µM*,18.4µM*,-6.1%,-9.4%
N#Cc1ccc(CN2CCC(c3ccnn3CCO)CC2)c(F)c1,nt,nt,nt,nt,31.4%,nt
CCN(CC)c1ccc(/C=N/NC(=S)NCc2ccc(OC)cc2)cc1,?,1.41µM*,?,-16.9%,?,0.891µM*
Cc1ccc(S(=O)(=O)Nc2ccc(NS(=O)(=O)c3ccc(C)cc3)c3ncccc23)cc1,nt,5.62µM*,nt,nt,nt,5.01µM*
CC(C)CC(NC(N)=O)C(=O)Nc1ccc(C(C)(C)C)cc1 (stereo not drawn),nt,nt,nt,nt,2.0%,nt
COc1ccc2c(c1)cc(C(=O)Nc1c(C)cccc1C)n2C,nt,nt,nt,nt,-28.6%,nt
CCOC(=O)C(C)Oc1cc(O)c2c(=O)cc(-c3ccccc3)oc2c1 (stereo not drawn),nt,nt,nt,nt,0.6%,nt
CCOc1ccccc1C1NC(=O)N(CC(=O)Nc2ccccc2)C2=C1C(=O)OC2 (stereo not drawn),nt,nt,nt,nt,18.0%,nt
OCCN1CCN(CC/C=C2/c3ccccc3Sc3ccc(C(F)(F)F)cc32)CC1,7.8%,?,9.44µM*,20.6µM*,?,?
COC(=O)c1ccc(C(NC(=O)OCc2ccccc2)/C(F)=C/[C@@H](C)C(=O)NCc2cc(F)cc(F)c2)cc1 (stereo partly drawn),nt,-12.9%,nt,nt,nt,16.2%
Fc1ccccc1NC(=S)NCCc1ccccc1,?,?,9.2µM*,7.31µM*,0.0%,6.31µM*
CCCCC(CC)COC(=O)c1ccccc1C(=O)O (stereo not drawn),nt,-2.2%,-15.2%[92.5 µM],-1.8%[92.5 µM],-3.5%[57.4 µM],21.9%
COc1ccc(C)cc1S(=O)(=O)N1CCN(C/C=C/c2ccccc2)CC1,-7.8%,nt,14.6µM*,?,101.9%,nt
CC(C)Oc1cccc(C(=O)NC(=S)Nc2ccccc2N2CCOCC2)c1,-0.5%,5.62µM*,?,?,?,5.62µM*
SMILES,ELG1 repair inh,Gal4-VP16 FLuc,TDP1 cell noCPT,DT40 TDP1 CPT,12-LOX inh,RORgamma inh
C[C@@H]1CN([C@@H](C)CO)C(=O)c2cc(NC(=O)Nc3ccccc3)ccc2O[C@H]1CN(C)C(=O)Nc1cccc2ccccc12,14.6µM*,nt,18.4µM*,13µM*,nt,nt
Cc1ccc2nc(-c3ccccc3)cc(C(=O)N(C)CC(=O)Nc3ccccc3Br)c2c1,?,nt,25.9µM*,?,-1.9%,nt
Cc1noc(CSc2nnc(Nc3ccc(C(C)C)cc3)s2)n1,nt,nt,nt,nt,8.9%,nt
COc1cccc(N2C(=O)N(CC(=O)NCc3cccc(OC)c3OC)c3ccccc3S2(=O)=O)c1,nt,nt,-16.8%,-14.3%,-18.1%,nt
Cc1ccc2sc(N(CCCN(C)C)C(=O)CN3C(=O)c4ccccc4C3=O)nc2c1C,?,2.3%,20.6µM*,20.6µM*,?,?
O=C(COc1ccccc1[N+](=O)[O-])Nc1ccc(-c2nc3ccccc3s2)cc1,nt,nt,20.6µM*,20.6µM*,-12.6%,nt
COc1ccc(Cn2c(SCc3ccc(C)cc3)nc3cc(OC)c(OC)cc3c2=N)cc1Cl,?,1.41µM*,2.31µM*,4.11µM*,-19.2%,3.98µM*
C=CC[C@]12CC=CC(=O)[C@@]1(O)O[C@H](c1ccc(OC)c(OC)c1)[C@H]2C,nt,nt,5.8µM*,10.3µM*,-0.6%,nt
OC1CC2CCC(C1)N2CCCN1c2ccccc2Sc2ccc(Cl)cc21 (stereo not drawn),nt,nt,14.6µM*,23.1µM*,?,nt
COc1ccc2c(c1)C1OCCC1C(c1ccco1)N2 (stereo not drawn),nt,nt,?,23.1µM*,nt,nt
COc1ccc(-n2nnnc2SCC(=O)Nc2ccc3c(c2)OCCO3)c(OC)c1,20.6µM*,?,23.1µM*,13µM*,2.9%,7.0%
CCOc1ccccc1CN1CCN(Cc2ccc(C)o2)C(CCO)C1 (stereo not drawn),-2.9%,2.5%,?,-19.1%,5.2%,-1.8%
c1ccc2c(-c3nnc4n3CCCCC4)cc(-c3ccncc3)nc2c1,19.9%,-3.0%,-30.4%,-19.4%,-3.6%,-11.1%
COc1cccc(NC(=O)c2cc3c(=O)n(C)c4ccccc4c3n2C)c1,nt,nt,-13.2%,?,-20.0%,nt
Cc1ccc(C)c(Cn2c(CN3CCN(Cc4ccccc4)CC3)nc3c2c(=O)[nH]c(=O)n3C)c1,nt,nt,nt,nt,-6.1%,nt
